High-throughput results deposited in PubChem by National Center for Advancing Translational Sciences (NCATS).
An excerpt weighted towards active compounds, which were near 6.8% of everything screened.
SW480 rereplic = A quantitative high throughput screen for small molecules that induce DNA re-replication in SW480 colon adenocarcinoma cells; SW480 DNA re-replication, Hoechst DNA content imaging, 48 h; Potency, µM (titrated, usually from 46.1 µM), without a hit: top-dose re-replication activation, actives largely listed as activators; hit rate 1.8% among 340,000; AID 624297, 2012; note: % of control where 0% means no effect; nearly all actives have a fitted effect of over 55% in size
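Quantitative HTS format with DMSO vehicle controls; 48 hr drug incubation at 37 C, then 40 min Hoechst staining and scanning imager measurement at 405 nm excitation.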
KB-V1 cytotox = qHTS assay for MDR1-selective chemotherapeutics: Primary screen using the drug-selected MDR subline cells KB-V1; KB-V1 MDR cells viability, CellTiter-Glo, 72 h; Potency, µM (doses to about 46.1 µM), usual class: cytotoxic; hit rate 3.4% among 400,000; note: % is set by controls: 0 for no effect and ±100 for the full control effect; nearly all actives have a fitted effect of over 60% in size
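KB-V1 cells (P-gp-expressing MDR subline of KB-3-1) in phenol-red-free DMEM with 10% FBS were exposed to library compounds over a concentration series for 72 h at 37 degrees C. Viability read by CellTiter-Glo luminescence; concentration-effect curves fitted after normalization.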
PINK1 modulator = A Quantitative High throughput Screen to Identify Chemical Modulators of PINK1 Expression; PINK1 immunofluorescence, high-content cytometry, 24 h; Potency, µM (titrated, usually from 76.6 µM), for the others: top-dose activation (PINK1 increase), hits mostly activators; hit rate 0.2% among 410,000; AID 624263, 2012; active = well fitted activation curve with a large enough effect; inconclusive = small, poorly fitted or top-dose-only effect; cell line not stated here; note: % of control where 0% means no effect; nearly all actives have a fitted effect of over 65% in size
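Measures PINK1 amount and localization on or inside mitochondria by immunofluorescence. Stable cells get compounds at 5 concentrations for 24 hours before fixation and staining; CCCP controls included.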
MCF10A rereplic = A quantitative high throughput screen for small molecules that induce DNA re-replication in MCF 10a normal breast cells; MCF 10A DNA re-replication, Hoechst nuclear intensity, 48 h; Potency, µM (top dose mostly 46.1 µM), inactives show top-dose activity, positive = re-replication, hits mostly activators; hit rate 2.9% among 350,000; note: % of control where 0% means no effect; nearly all actives have a fitted effect of over 50% in size
TSG101-PTAP inh = qHTS Assay for Iinhibitors of HIV-1 Budding by Blocking the Interaction of PTAP/TSG101 | Potency, µM (titrated, usually from 115 µM), inactives show at the highest dose activity change, negative = inhibition, hits mostly inhibitors | Fluorescence polarization, FITC-PTAP peptide / Tsg101 binding | Tumor susceptibility gene 101 protein (Homo sapiens), Q99816 | 340,000 tested, under 10 active; active = well fitted inhibition curve with a large enough effect in the main read-out, with a control signal flat, not every such curve was filed as active; inconclusive = small, poorly fitted or top-dose-only effect, or effect the other way, or a change in a side signal; inactive = no such curve, though single readings can be large or run the other way; note: % of control where 0% means no effect
Target sequence (Q99816 whole entry, looked up): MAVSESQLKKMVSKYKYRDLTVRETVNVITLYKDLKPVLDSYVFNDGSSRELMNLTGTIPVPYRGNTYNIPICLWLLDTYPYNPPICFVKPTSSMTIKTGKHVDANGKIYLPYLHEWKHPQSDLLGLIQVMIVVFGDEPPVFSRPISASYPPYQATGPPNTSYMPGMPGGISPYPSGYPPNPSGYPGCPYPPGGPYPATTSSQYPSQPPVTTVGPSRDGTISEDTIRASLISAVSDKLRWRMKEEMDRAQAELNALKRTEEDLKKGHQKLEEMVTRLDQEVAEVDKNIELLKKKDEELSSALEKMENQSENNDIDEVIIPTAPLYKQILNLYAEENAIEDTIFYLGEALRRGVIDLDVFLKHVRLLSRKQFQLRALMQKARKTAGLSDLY
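Tsg101 binding domain (10 uM final) was mixed with compound and a FITC-labeled PTAP peptide (50 nM final) in HEPES pH 7.5 buffer with NaCl, Tween 20, EDTA and TCEP; fluorescence polarization was read after 20 min at r.t.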
KB-3-1 cytotox = qHTS assay for MDR1-selective chemotherapeutics: Primary screen using the parental adenocarcinoma cell KB-3-1; KB-3-1 viability, CellTiter-Glo ATP luminescence, 72 h; Potency, µM (highest dose often 46.1 µM), most hits filed as cytotoxic; AID 1347075, 2019; hit rate 1.4% among 400,000; note: % is set by controls: 0 for no effect and ±100 for the full control effect; nearly all actives have a fitted effect of over 60% in size
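Multi-concentration cytotoxicity screen in KB-3-1 cells grown in DMEM lacking phenol red with 10% FBS. After 72 h at 37 °C with compound, ATP-dependent luminescence was recorded.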
Active calls of the source: *; i = inactive; ? = inconclusive; / = no result shown; ! = a repeat was not active; [ ] = dose if it differs, or a comment. Unless noted, calls come from the whole dose curve; as a rule, active = well fitted curve in the direction sought with a large enough effect; inconclusive = small, poorly fitted or top-dose-only effect, or another doubt; inactive = no such curve, though single readings can be large; an effect the other way counts as inactive or inconclusive. Potency is the fitted concentration of half-maximal effect.

SMILES | SW480 rereplic | KB-V1 cytotox | PINK1 modulator | MCF10A rereplic | TSG101-PTAP inh | KB-3-1 cytotox
Nc1nnc(CCCCCc2nnc(N)s2)s1 | 1.5µM* | i | 0% | 11% | -7% | i
Cc1ccc(OCC(O)CN2CCC(Cc3ccccc3)CC2)c(C)c1 (stereo not drawn) | ? | i | -1% | ? | -2% | i
CC(C)C[C@H]1CNC(=S)N1CC1CCN(CC2CCCC2)CC1 | 0.026µM* | i | 0% | ? | -5% | i
COc1ccc(C(=O)c2cn(CC(=O)Nc3ccc4c(c3)OCO4)c3ccc(OC)cc3c2=O)cc1 | / | / | 1% | / | / | /
O=C(CN1N=C(c2ccccc2)CCC1=O)NCCN1CCc2ccccc2C1 | -10% | 9.2µM* | 0% | -5% | -2% | i
Cc1c(-c2ccccc2)[nH]n2c(=O)c3c(nc12)CCCC3 | ? | 21µM* | 0% | 6% | -5% | i
CN(C(=O)COC(=O)C1CCN(S(=O)(=O)c2c(Cl)cccc2Cl)CC1)c1ccccc1 | 12% | i | 0% | 2% | -4% | i
CCc1ccc(NC(=O)CN2C(=O)C(c3ccc(C)cc3)=NC23CCCCC3)cc1 | / | / | 2% | / | / | /
O=C1C=C(c2ccccc2)C[C@H](c2cccs2)[C@H]1n1nnc([N+](=O)[O-])n1 | 2.1µM* | 16µM* | 1% | ? | 0% | i
NC(=S)N/N=C/c1ccccc1O | -9% | i | -1% | -3% | -4% | i
COc1ccc(/C=N/Nc2cc(N3CCCC3)nc(N3CCCC3)n2)cc1 | 9.2µM* | ? | ? | 18µM* | -2% | ?
O=C(/C=N/O)NCc1cccnc1 | 13µM* | i | / | 15µM* | -5% | i
COC(=O)c1ccc(COC(=O)c2ccc(N(C)C)cc2)cc1 | ? | i | 8%[38.3 µM] | 8.2µM* | 0% | i
N#CSCC(=O)c1cccc2ccccc12 | ? | i | 1% | 18µM* | 6% | ?
COc1ccc(-c2cc(C(=O)NNC(=O)c3csc(N4CCOCC4)n3)c3ccccc3n2)cc1OC | -385% | i | 3% | ? | -6% | i
COc1ccc(OC)c(C(=O)c2c(N)c(-c3nc(-c4ccc(C)c(C)c4)cs3)c3ccccn23)c1 | / | i | 1% | / | / | i
CCc1c(C)sc(NC(=O)c2cccs2)c1C(=O)OC(C)C | 9% | i | 1%[38.3 µM] | 10µM* | -2% | i
O=C(O)CSc1nnc(COc2ccccc2)n1-c1ccccc1 | 1% | i | 0% | 0% | -2% | i
C[C@@H]1CCC2[C@](C)(CO)C(O)CC[C@@]2(C)[C@@]12CC[C@](CO)(CCO)O2 (stereo partly drawn) | / | / | -1% | / | / | /
O=C(N/N=C/c1ccc([N+](=O)[O-])o1)c1ccccc1NS(=O)(=O)c1cccs1 | ? | i | 7% | 18µM* | 0% | ?
O=[N+]([O-])c1ccc(-c2nnc(-c3ccccc3)c(N3CCOCC3)n2)cc1 | -5% | 12µM* | 0% | 6% | -3% | i
CCn1c2ccccc2c2cc(CN3CCOc4ccc(C(O)c5cccnc5)cc4C3)ccc21 (stereo not drawn) | / | / | 1% | / | / | /
O=C(Nc1ccc(F)cc1)c1ccccc1Oc1ccc(C(F)(F)F)cc1[N+](=O)[O-] | / | 16µM* | -2% | ? | -5% | i
Oc1ccc(Br)cc1/C=N/Nc1nc(N2CCCCC2)nc(N2CCOCC2)n1 | 21µM* | i | 3% | 12% | -7% | ?
COc1ccc(CN2CC[C@H]3C=CC[C@@H](C(=O)Nc4ccccc4)[C@H]3C2=O)cc1OC | / | ? | / | / | / | i
SMILES | SW480 rereplic | KB-V1 cytotox | PINK1 modulator | MCF10A rereplic | TSG101-PTAP inh | KB-3-1 cytotox
Cc1cc(C)nc(Sc2ccc([N+](=O)[O-])cc2[N+](=O)[O-])n1 | / | ? | 7% | ? | -1% | i
O=C(Nc1cccn(Cc2c(Cl)cccc2Cl)c1=O)c1c(Cl)cccc1Cl | 20% | 3.7µM* | -4% | 2% | -2% | 21µM*
O=S1(=O)N=C(Oc2cccc(-c3ccccc3)c2)c2ccccc21 | / | i | / | / | / | i
CCC(Cc1ccccc1)NC(=O)c1csc2c1CCCCC2 (stereo not drawn) | / | i | 2% | / | / | i
O=C(Nc1ncc([N+](=O)[O-])s1)c1cccs1 | -66% | 16µM* | ? | ? | 0% | ?
COCC(=O)N/N=C\c1ccccc1OC/C=C/c1ccccc1 | ? | i | -1% | 104% | -4% | ?
Cc1ccc(NC(=O)c2cc(=O)c3ccccc3o2)cc1S(=O)(=O)N1CCOCC1 | -15% | 16µM* | 1% | 1% | -3% | i
COC(=O)CN1C(=O)C(C)(C)c2cc(S(=O)(=O)Nc3ccc(C(C)C)cc3)ccc21 | / | i | 2% | / | / | i
Cc1ccc(NC(=O)CCNC(=O)c2ccccc2Cl)cc1S(=O)(=O)N1CCCCCC1 | -9% | i | 8% | -4% | -9% | i
O=C(Nc1cccc(Cl)c1)Nc1nnc(CSCCOc2ccc(Cl)cc2)s1 | ? | i | ? | 5.2µM* | -2% | ?
Cc1ccc(S(=O)(=O)c2c(O)cc(C)c(NS(=O)(=O)c3ccc(Br)cc3)c2C)cc1 | / | ? | 1% | / | / | ?
CCOC(=O)C(C)(C)N(Cc1cccc(C)c1)S(=O)(=O)c1cccc([N+](=O)[O-])c1 | -4% | 7.3µM* | 2% | 5% | -1% | 16µM*
O=C(Nc1ccc[n+](CC(=O)c2cccc3ccccc23)c1)c1ccccc1 | ? | i | -2% | -2% | 1% | 23µM*
CC1=C(C(=O)Nc2cccnc2)C(c2ccc(F)cc2)n2nc(-c3cccc(C)c3)nc2N1 (stereo not drawn) | / | i | 6% | / | / | i
Cc1ccsc1CN(C(=O)c1ccc(OCC(C)C)cc1)C1CCS(=O)(=O)C1 (stereo not drawn) | / | / | 0% | / | / | /
COc1cccc(N/C(SCc2cccc([N+](=O)[O-])c2)=C(/C#N)C(=O)NCc2cccs2)c1 | 7% | i | 2% | 7% | 0% | i
CCCCn1cc(S(=O)(=O)c2ccc(OC)cc2)c(=O)c2cc(F)c(N3CCOCC3)cc21 | / | i | 0% | / | / | i
CCOC(=O)Cn1c(=O)n(CC2CCCO2)c2nc(-c3ccccc3Cl)nc(C(N)=O)c21 (stereo not drawn) | / | ? | 0% | / | / | i
COc1cc(/C=C/c2nc3cc(Cl)ccc3c(=O)n2-c2ccc(C)cc2C)cc(OC)c1OC | / | i | 1% | / | / | i
COC(=O)N/N=C/c1ccc(-c2cc(Cl)ccc2Cl)o1 | -3% | 21µM* | 4% | ? | -7% | ?
